A number with no mark means an inactive call. The source made the active and inactive calls. Rule as the data show it: active = potency below about 10 µM; inactive = the rest. A value given as a limit tells only on which side of the number the result lay.
Potency is read from the fitted curve at half-maximal effect.

Chain of Lysosomal acid glucosylceramidase (Homo sapiens) (P04062 whole entry, looked up): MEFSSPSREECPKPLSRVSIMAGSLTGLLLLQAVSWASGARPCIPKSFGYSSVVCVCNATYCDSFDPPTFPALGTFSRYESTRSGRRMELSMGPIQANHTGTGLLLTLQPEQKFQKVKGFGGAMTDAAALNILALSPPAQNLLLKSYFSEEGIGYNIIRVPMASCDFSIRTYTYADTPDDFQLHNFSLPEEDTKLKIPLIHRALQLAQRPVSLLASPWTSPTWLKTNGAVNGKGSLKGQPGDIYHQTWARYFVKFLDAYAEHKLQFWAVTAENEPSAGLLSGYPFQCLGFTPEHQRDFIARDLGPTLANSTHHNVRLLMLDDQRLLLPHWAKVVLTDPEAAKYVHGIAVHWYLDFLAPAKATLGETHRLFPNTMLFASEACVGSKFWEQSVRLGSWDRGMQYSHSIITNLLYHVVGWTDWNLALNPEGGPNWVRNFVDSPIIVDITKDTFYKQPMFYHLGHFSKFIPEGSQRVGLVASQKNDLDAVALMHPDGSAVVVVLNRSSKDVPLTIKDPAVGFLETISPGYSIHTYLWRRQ

The assay has as its target Lysosomal acid glucosylceramidase (Homo sapiens) (UniProt P04062). Put plainly: Glucocerebrosidase-p2 (AID 348). To be noted: purified GBA, blue fluorogenic substrate, 40 min. The method, boiled down: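 Normal human glucocerebrosidase (0.2 nM) with blue fluorogenic substrate (80 uM final) in citrate/phosphate pH 5.9 with 10mM sodium taurocholate, 0.01% tween-20; 40 min RT, NaOH/glycine stop; fluorescence Ex 365/Em 440; AC50 from a titration from 0.6 nM upwards.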
On to `Cc1cccc(CNc2ncncc2-c2ccccc2CN(C)C)c1`, for which the Potency is > 11.4 µM.
Consider `COc1ccc(Oc2ncc3nc(-c4cc(F)cc(F)c4)c(=O)n(C4CC4)c3n2)cc1`, for which the Potency was > 11.4 µM.
For `O=c1c(-c2ccccc2)nc2cnc(Oc3ccccc3)nc2n1C[C@H]1CCCO1`, the Potency is > 11.4 µM.
Turning to `COc1ccccc1-c1nccc(N2CCN(C)CC2)n1`, the Potency is > 11.4 µM.
Regarding `Cc1nc2cnc(N3CCN(C)CC3)nc2n(CCc2ccccc2)c1=O`, the Potency was > 11.4 µM.
Regarding `COc1cccc(-c2cncnc2NCCN2CCOCC2)c1`, the Potency was > 11.4 µM.
As for `O=c1c(CCc2ccccc2)nc2cnc(Oc3ccccc3)nc2n1C1CC1`, the Potency is > 11.4 µM.
On to `CCNc1ncc2ncc(=O)n(Cc3ccc(F)cc3)c2n1`, for which the Potency was > 11.4 µM.
Turning to `c1ccc(CNc2nc(-c3cccnc3)nc3ccccc23)cc1`, the Potency is > 11.4 µM.
As for `COc1cccc(Cn2c(=O)cnc3cnc(Nc4cccc(OC)c4)nc32)c1`, the Potency was > 11.4 µM.
Consider `COc1cccc(-c2ccc3ncnc(NCc4cnc(C)cn4)c3c2)c1`, for which the Potency is > 11.4 µM.
Turning to `Cn1c(=O)c(-c2ccccc2)nc2cnc(N3CCOCC3)nc21`, the Potency was > 11.4 µM.
The result for `CN1CCN(c2ncc3nc(-c4cn(C)c5ccccc45)c(=O)n(C[C@H]4CCCO4)c3n2)CC1` reads > 11.4 µM.
Consider `COc1cccc(-c2nc(NC3CC3)c3ccccc3n2)c1`, for which the Potency is 2.73 µM (active).
Turning to `COc1ccc2[nH]cc(CCNc3ncnc4ccc(-c5ccoc5)cc34)c2c1`, the Potency was > 11.4 µM.
Regarding `O=c1c(-c2cccc(F)c2)nc2cncnc2n1Cc1ccc(F)cc1`, the Potency is > 11.4 µM.
As for `COc1ccccc1CNc1ncnc2ccc(-c3cccc(NS(C)(=O)=O)c3)cc12`, the Potency was > 11.4 µM.
Regarding `COc1ccc(CNc2ncncc2-c2ccccc2OC)c(OC)c1`, the Potency was > 11.4 µM.
`COCCn1c(=O)c(-c2cccs2)nc2cnc(Oc3ccccc3)nc21`: the Potency is > 11.4 µM.
With `CN(C)c1ncnc2ccc(-c3cccc(NS(C)(=O)=O)c3)cc12`, the Potency is > 11.4 µM.
With `COc1ccc(Oc2ncc3nc(-c4ccc(F)cc4)c(=O)n(C[C@H]4CCCO4)c3n2)cc1`, the Potency was > 11.4 µM.
As for `CN(C)c1ncc2nc(CCc3ccccc3)c(=O)n(CCC#N)c2n1`, the figure is > 11.4 µM.
As for `CN(C)c1ncc2nc(CCc3ccccc3)c(=O)n(CCc3ccccc3)c2n1`, the figure is > 11.4 µM; as for `COc1ccc(CNc2cc(-c3cccc(NS(C)(=O)=O)c3)ncn2)c(OC)c1`, > 11.4 µM; as for `O=c1c(CCc2ccccc2)nc2cnc(Nc3ccccc3)nc2n1C[C@H]1CCCO1`, > 11.4 µM.
With `CCNc1ncc2nc(CCc3ccccc3)c(=O)n(Cc3cccc(OC)c3)c2n1`, the Potency was > 11.4 µM.
As for `COCCn1c(=O)c(-c2cc(F)cc(F)c2)nc2cnc(N3CCN(C)CC3)nc21`, the Potency is > 11.4 µM.
Consider `COc1ccccc1CNc1cc(-c2ccccc2CN(C)C)ncn1`, for which the Potency was > 11.4 µM.
As to `CN(Cc1ccco1)c1nc(-c2ccccc2C(F)(F)F)nc2ccccc12`, the Potency is > 11.4 µM.
On to `O=c1c(CCc2ccccc2)nc2cnc(N3CCOCC3)nc2n1-c1ccccc1`, for which the Potency was > 11.4 µM.
For the compound `O=c1c(CCc2ccccc2)nc2cnc(N3CCNCC3)nc2n1Cc1cccs1`, the Potency was > 11.4 µM.
Take `N#CCCn1c(=O)c(-c2cccc(C#N)c2)nc2cnc(Oc3cccc(Cl)c3)nc21`: the Potency is > 11.4 µM.
With `Cn1cc(-c2nc3cnc(N4CCNCC4)nc3n(C3CC3)c2=O)c2ccccc21`, the Potency was > 11.4 µM.
As to `COc1ccccc1-c1ccc2ncnc(N3CCNCC3)c2c1`, the Potency was > 11.4 µM.
Take `COCCn1c(=O)c(-c2ccccc2)nc2cnc(Oc3cccc(Cl)c3)nc21`: the Potency is > 11.4 µM.
Regarding `COc1ccccc1-c1nccc(NCc2cccs2)n1`, the Potency is > 2.29 µM.
For the compound `Clc1ccccc1-c1nc(-n2ccnc2)c2ccccc2n1`, the Potency is > 11.4 µM.
In the case of `COc1ccc(-n2c(=O)c(CCc3ccccc3)nc3cnc(OC)nc32)cc1`, the Potency is > 11.4 µM.
For the compound `COc1ccc(Oc2ncc3nc(-c4cccc(C#N)c4)c(=O)n(Cc4cccc(OC)c4)c3n2)cc1`, the Potency is > 11.4 µM.
Regarding `N#Cc1cccc(-c2nc(NCCN3CCOCC3)c3ccccc3n2)c1`, the Potency is > 11.4 µM.

(Values after PubChem BioAssay (NCATS).)
